An excerpt weighted towards active compounds, which were near 7.8% of everything screened.
MARV entry inh – Marburg virus entry inhibition. Potency, µM (titrated, usually from 37.8 µM), actives largely listed as inhibitors. Marburg virus pseudotyped entry inhibition, cell reporter. 300,000 compounds, 1.8% hits; calls by dose curve; tested in HEK293 cells
HCMV antiviral – blocks human cytomegalovirus replication. HFF cells, HCMV-luciferase reporter, 72 h; hits give low values. activity change, negative = inhibition, % at 57.5 µM. 410,000 compounds, 4.5% hits. AID 1259415; in the data active = activity change below about -60%; inconclusive = no clear call, values can overlap the other calls; inactive = above about -39%
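Inhibition of viral replication was scored as loss of reporter luminescence in HFFs infected with HCMV-luciferase (MOI 1 PFU/cell) for 72 h; compounds tested at 2 doses, normalized to buffer and Salinomycin controls.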
Vaccinia mCherry – vaccinia inhibition (mCherry reporter); 310,000 compounds, 0.63% hits; Potency, µM (highest dose often 36.5 µM), hits mostly inhibitors; Vaccinia virus mCherry reporter infection, fluorescence; calls by dose curve; tested in A549 cells; also: nearly all actives have a fitted effect of over 35% in size
Lassa entry inh – blocks Lassa virus binding to or entry into cells; Lassa virus pseudotype entry inhibition, cell reporter; Potency, µM (series often up to 37.9 µM), actives largely listed as inhibitors; 300,000 compounds, 1.2% hits; AID 540256; calls by dose curve; tested in HEK293 cells; also: nearly all actives have a fitted effect of over 50% in size
HCV inhibitor – inhibitors of hepatitis C virus infection; Huh7.5.1 HCVcc-Cre infection, luciferase reporter, 44 h; Potency, µM (titrated, usually from 41.8 µM), hits mostly inhibitors; 340,000 compounds, 3.4% hits; AID 651820; active = well fitted inhibition curve with a large enough effect; inconclusive = small, poorly fitted or top-dose-only effect, or another doubt; inactive = no such curve, though single readings can be large or run the other way
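Seed cells (1,000/well) for 4 h; treat with compound and infect with HCVcc-Cre, moi about 0.5. Incubate 44 h, then detect luciferase activity.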
VACV Venus inh – vaccinia inhibition (Venus reporter); Vaccinia virus Venus reporter expression, fluorescence; Potency, µM (doses to about 36.5 µM), usual class: inhibitors; 330,000 compounds, 0.46% hits; calls by dose curve; tested in A549 cells; also: nearly all actives have a fitted effect of over 30% in size
Numbers stand for hits; n = inactive; u = inconclusive; x = no result given; ! = repeats disagree; [ ] = another dose, or the depositor's remark.

SMILES | MARV entry inh | HCMV antiviral | Vaccinia mCherry | Lassa entry inh | HCV inhibitor | VACV Venus inh
CCCCn1c(=N)n(CCOc2ccccc2OC)c2ccccc21 | u | -71 | n[7.34 µM] | u | x | n[7.34 µM]
CCc1nnc(NC(=O)CSc2nc(C)cc(C)c2C#N)s1 | 7.9µM | n | n | u | n | n
COc1ccccc1C(CCNCc1ccc(N(C)C)cc1)c1ccc(OC(C)C)cc1 (stereo unspecified) | x | -100.7 | x | x | u | x
COc1cc([N+](=O)[O-])ccc1NC(=O)Nc1ccc2c(c1)OCCO2 | u | n | n | x | 7.08µM | n
COc1cccc(-c2ccc3c(N)c(C(=O)c4ccc(Cl)cc4)sc3n2)c1 | u | n | n | u | x | n
COc1cccc(/C=N/NC(=O)c2nc(-c3ccccc3)cc(-c3ccccc3)n2)c1O | u | -97.2 | n | u | n | n
Cn1nnnc1Sc1ncnc2scc(-c3ccsc3)c12 | x | -97.1 | x | x | x | x
CCN(Cc1ccccc1)S(=O)(=O)c1cc(C(=O)NCC2CCCCC2)ccc1OC | u | -83 | n | u | u | u
COC(=O)C[C@H]1c2ccccc2[C@@H]2C(=C[C@@H](C)[C@H]3C(=O)N(O)C(=O)[C@H]32)N1C(=O)OC | n | x | x | x | x | x
O=C([C@@H]1CC=C[C@@H]2CCN(C3CC3)C(=O)[C@@H]21)N1CCOCC1 | x | x | n | x | x | n
CCOc1ccccc1-n1c(SCC(=O)Nc2ccc(CC)cc2)nc2n[nH]c(C)c2c1=N | u | x | x | 10µM | n | n
COc1ccccc1C(CC(=O)Nc1ccc(C)c(C)c1)c1ccc(OC(C)C)cc1 (stereo unspecified) | u | -61 | n | n | u | n
COc1ccc2c3c([nH]c2c1)[C@@H](CO)N(C(=O)c1ccccc1)CC31CN(C(=O)CC2CC2)C1 | x | n | x | x | x | x
COC1CCC(c2nnsc2N2C(=O)C3=C(CCCC3)C2=O)CC1 (stereo unspecified) | n | x | x | x | x | x
Nc1c(Cl)cc(/C=C2\C=Cc3ccccc32)cc1Cl | x | x | n | x | x | n
CCOC(=O)c1c(-c2ccccc2)[nH]c2ccc(O)cc12 | u | n | x | n | 11µM | u
CCCN1CNc2c(c(=O)[nH]c(=S)n2Cc2ccc(OC)c(OC)c2)C1 | x | x | n | x | x | n
Cc1c(C(=O)N/N=C/c2ccc(Cl)cc2)[nH]c2ccc(Cl)cc12 | x | -89 | u | x | u | u
O=C(Nc1ccc2nc(SCC(=O)N3CCCC3)sc2c1)c1ccc(Br)cc1 | n | n | n | n | x | n
CC(C)CC(C(=O)NC1CCCCC1)N(Cc1cccs1)C(=O)c1snc(C(N)=O)c1N (stereo unspecified) | x | u | x | x | 12.6µM | x
COc1cc(OC)c(OC)cc1C#N | x | n | n | x | n | n
CC(=O)c1ccc(Nc2nc(C(N)Cc3ccc(C(F)(F)F)cc3)cs2)cc1 (stereo unspecified) | x | -61 | n | x | x | u
CC1CN(C(=O)CSc2nc(-c3ccccc3)cs2)CC(C)O1 (stereo unspecified) | u | u | x | n | n | n
COc1ccc(-c2cc(C(=O)Nc3ccc(C)cc3)no2)cc1 | n | n | n | n | n | n
Cc1c(C(=O)N2CCC(C)CC2)c(S(=O)(=O)N(Cc2ccccc2)C(C)(C)C)c(C)n1C | x | u | n | u | x | n
SMILES | MARV entry inh | HCMV antiviral | Vaccinia mCherry | Lassa entry inh | HCV inhibitor | VACV Venus inh
CCOc1ccc(-n2nc(CO)c(C(=O)NCc3cccs3)n2)cc1 | n | n | n | u | x | n
Cc1nc(N2CCN(C)CC2)c2c(C)c(C(=O)Nc3ccc(C)c(F)c3)sc2n1 | u | n | x | n | 8.9µM | x
O=C(N/N=C/c1c(O)ccc2ccccc12)C(=O)N1CCCC1 | x | -75 | u | x | x | u
COc1ccc(N2C(=O)CC(Cc3ccccc3)C2=O)cc1 (stereo unspecified) | n | n | x | n | n | x
O=C(COC(=O)c1c[nH]c2ccccc12)Nc1ccccc1 | n | n | n | n | n | n
CCCN1CCN(c2nnc(-n3cccc3C(=O)Nc3cc(Cl)ccc3C)s2)CC1 | x | n | n | n | x | n
COc1cc(C(=O)NCC(=O)N/N=C(\C)Cc2ccccc2)cc(OC)c1OC | n | u | n | u | n | n
Cc1ccc(S(=O)(=O)c2nc(S(=O)(=O)c3ccccc3)sc2N2CCN(CCO)CC2)cc1 | x | -98 | x | x | n | x
CC(CNC(=O)CCCn1c(=O)c2cccn2c2cccnc21)c1ccccc1 (stereo unspecified) | x | -69! | n | n | x | n
CCC(=O)N1CCN(c2nc(CC)nc3sc4c(c23)CCCC4)CC1 | n | n | n | u | u | n
C=CCn1c(SCC(=O)Nc2ccc(Br)cc2)nc(O)cc1=O | x | -100 | n | x | x | n
Cc1ccc2cc(CNC(C)CO)c(N3CCC(O)CC3)nc2c1 (stereo unspecified) | x | x | n | x | x | n
Cc1cccc(N2CCN(C(=O)c3ccc4c(c3)N(Cc3cccc(Cl)c3)C(=O)c3ccccc3S4=O)CC2C)c1 (stereo unspecified) | x | -67 | n | u | x | n
O=C1c2ccccc2-c2onc3ccc(Oc4ccccc4)c1c23 | u | n | n | 10µM | u | n
COc1ccc(-c2cc(C(F)(F)F)nc(SCCC(=O)Nc3ccc(OC)c(OC)c3)n2)cc1 | u | u | n | n | x | n
Cc1cc(-c2cc(F)cc3c2OC(CNC(=O)CCn2cncn2)C3)ccc1F (stereo unspecified) | x | x | n | x | x | n
CSc1cc(-c2ccccc2)n(Cc2c(Cl)cccc2Cl)c(=O)c1C#N | n | n | x | u | n | n
COc1ccccc1-c1nc2cc(C(=O)NC[C@H]3CCc4ccccc4O3)cc(NC(C)=O)c2n1C | x | x | n | x | x | n

Screening data: PubChem, National Center for Advancing Translational Sciences (NCATS)
